# According to PubChem BioAssay (EPA / NIEHS):
# Where “and” joins values, the source holds several entries; their conditions need not be identical. Equal values may be shown once. Inconclusive results are not listed. A structure can be active in one record and inactive in another. Calls of active or inactive are those of the source. The calls were made as follows, unless noted: active = hit-call score of the fitted dose curve at least 0.9, where 1 is the maximum; inconclusive = response in the unintended direction; inactive = score below 0.9.
# How the values were obtained:
# [1] = target: Estrogen receptor (Homo sapiens) (UniProt P03372); experiment: OT_ERa_GFPERaERE_0480: Odyssey Thera (OT) 8-hour HeLa Transcription Induction Assay for Estrogen Receptor (AID 2283381; active = hit-call score of the fitted dose curve at least 0.9, where 1 is the maximum; inactive = score below 0.9)
# Chain of Estrogen receptor (Homo sapiens) (P03372 whole entry, looked up): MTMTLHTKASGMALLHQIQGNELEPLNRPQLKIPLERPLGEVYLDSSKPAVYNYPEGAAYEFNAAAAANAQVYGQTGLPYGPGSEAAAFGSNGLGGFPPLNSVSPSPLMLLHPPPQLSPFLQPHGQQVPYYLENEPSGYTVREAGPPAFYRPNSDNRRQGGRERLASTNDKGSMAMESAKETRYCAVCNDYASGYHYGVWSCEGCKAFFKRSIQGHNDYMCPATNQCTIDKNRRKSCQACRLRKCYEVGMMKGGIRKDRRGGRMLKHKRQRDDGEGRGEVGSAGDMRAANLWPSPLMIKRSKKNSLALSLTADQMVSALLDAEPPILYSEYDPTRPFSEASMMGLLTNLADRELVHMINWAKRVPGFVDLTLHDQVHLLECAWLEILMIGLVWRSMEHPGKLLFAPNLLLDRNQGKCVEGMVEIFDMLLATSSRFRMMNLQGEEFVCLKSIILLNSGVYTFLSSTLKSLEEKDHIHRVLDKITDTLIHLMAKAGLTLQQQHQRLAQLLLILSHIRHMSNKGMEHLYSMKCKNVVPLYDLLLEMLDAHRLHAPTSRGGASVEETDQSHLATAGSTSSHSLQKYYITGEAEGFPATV
# Outline: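 HeLa cells expressing GFP reporter under estrogen response element, imaged 8 h after dosing. GFP induction quantified by high-content fluorescence microscopy image analysis; gain of signal fitted versus DMSO.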
# [2] = target: Estrogen receptor (Homo sapiens) (UniProt P03372); experiment: OT_ERa_GFPERaERE_0120: Odyssey Thera (OT) 2-hour HeLa Transcription Induction Assay for Estrogen Receptor (AID 2283382)
# Outline: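 HeLa cells were dosed for 2 h, then GFP reporter induction was quantified by fluorescence microscopy with high-content image analysis. Gain of signal fitted against DMSO baseline.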
# [3] = target: Retinoic acid receptor RXR-alpha (Homo sapiens) (UniProt P19793); experiment: OT_NURR1_NURR1RXRa_0480: Odyssey Thera (OT) 8-hour HEK293T Protein Complementation Assay for Nurr1/retinoid X receptor (RXR) (AID 2283385)
# Chain of Retinoic acid receptor RXR-alpha (Homo sapiens) (P19793 whole entry, looked up, the tested form may be a part): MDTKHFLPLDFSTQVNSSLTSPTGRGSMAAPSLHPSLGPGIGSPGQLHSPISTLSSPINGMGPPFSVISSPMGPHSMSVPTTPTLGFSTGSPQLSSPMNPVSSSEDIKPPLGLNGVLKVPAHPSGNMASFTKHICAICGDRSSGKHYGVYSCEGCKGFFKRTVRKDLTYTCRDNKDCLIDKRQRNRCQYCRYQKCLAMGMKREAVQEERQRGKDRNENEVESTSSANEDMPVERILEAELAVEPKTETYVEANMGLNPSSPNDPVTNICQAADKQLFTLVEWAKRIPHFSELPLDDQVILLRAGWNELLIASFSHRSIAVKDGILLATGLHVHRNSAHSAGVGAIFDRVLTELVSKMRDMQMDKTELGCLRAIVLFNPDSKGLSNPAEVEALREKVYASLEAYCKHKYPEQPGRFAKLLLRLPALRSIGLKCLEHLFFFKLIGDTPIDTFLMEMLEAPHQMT
# Outline: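 HEK293T cells expressing Nurr1 and RXRα fused to reporter fragments (protein-fragment complementation); fluorescence measured 8 h after dosing. Gain of signal fitted relative to DMSO.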
# [4] = target: Retinoic acid receptor RXR-alpha (Homo sapiens) (UniProt P19793); experiment: OT_NURR1_NURR1RXRa_1440: Odyssey Thera (OT) 24-hour HEK293T Protein Complementation Assay for Nurr1/retinoid X receptor (RXR) (AID 2283386)
# Outline: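 HEK293T protein-fragment complementation of Nurr1 and RXRα fused to reporter fragments; compounds 24 h. Fluorescence gain from reconstituted reporter fitted versus DMSO.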
# [5] = target: human Serotonin Transporter (SERT), SLC6A4 (gene 6532) (UniProt P31645); experiment: NVS_TR_hSERT: NovaScreen (NVS) Transporter Assay for human Serotonin Transporter (SERT) (AID 2283372)
# Outline: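 Radioligand binding to native SERT in human platelet membranes, read by filter-based scintillation counting 1 h after dosing. Primary screen in duplicate at 25 uM; actives followed up in concentration series; loss of signal versus DMSO baseline.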
# [6] = target: rat Serotonin Transporter (SERT), Slc6a4 (gene 25553) (UniProt P31652); experiment: NVS_TR_rSERT: NovaScreen (NVS) Transporter Assay for rat Serotonin Transporter (SERT) (AID 2283375)
# Chain of rat Serotonin Transporter (SERT), Slc6a4 (gene 25553) (P31652 whole entry, looked up): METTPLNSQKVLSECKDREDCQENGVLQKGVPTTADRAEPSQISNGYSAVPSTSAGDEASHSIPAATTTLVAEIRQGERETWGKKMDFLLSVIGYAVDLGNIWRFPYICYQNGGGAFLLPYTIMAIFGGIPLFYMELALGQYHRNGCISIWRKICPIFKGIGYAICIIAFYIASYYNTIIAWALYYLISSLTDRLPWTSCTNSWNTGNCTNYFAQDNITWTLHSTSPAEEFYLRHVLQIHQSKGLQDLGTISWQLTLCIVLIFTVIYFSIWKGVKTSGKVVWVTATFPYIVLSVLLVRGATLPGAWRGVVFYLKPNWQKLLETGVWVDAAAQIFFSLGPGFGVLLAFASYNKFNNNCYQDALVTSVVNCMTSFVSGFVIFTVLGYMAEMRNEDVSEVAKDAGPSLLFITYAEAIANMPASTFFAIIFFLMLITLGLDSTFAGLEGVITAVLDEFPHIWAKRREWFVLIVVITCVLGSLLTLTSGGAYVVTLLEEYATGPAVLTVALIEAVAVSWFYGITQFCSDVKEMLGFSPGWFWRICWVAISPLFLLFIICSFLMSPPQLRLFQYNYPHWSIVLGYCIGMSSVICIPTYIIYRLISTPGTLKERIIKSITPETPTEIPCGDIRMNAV
# Outline: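 Filtration-based radiodetection quantified loss of specific radioligand binding in rat forebrain membranes after 1 hour of chemical exposure, relative to DMSO. Chemicals were first tested in duplicate at 25 uM.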
# [7] = target: Bile acid receptor (Homo sapiens) (UniProt Q96RI1); experiment: OT_FXR_FXRSRC1_0480: Odyssey Thera (OT) 8-hour HEK293T Protein-Complementation Assay for Farnesoid X receptor/SRC-1 Co-activator (AID 2283383)
# Chain of Bile acid receptor (Homo sapiens) (Q96RI1 whole entry, looked up, the tested form may be a part): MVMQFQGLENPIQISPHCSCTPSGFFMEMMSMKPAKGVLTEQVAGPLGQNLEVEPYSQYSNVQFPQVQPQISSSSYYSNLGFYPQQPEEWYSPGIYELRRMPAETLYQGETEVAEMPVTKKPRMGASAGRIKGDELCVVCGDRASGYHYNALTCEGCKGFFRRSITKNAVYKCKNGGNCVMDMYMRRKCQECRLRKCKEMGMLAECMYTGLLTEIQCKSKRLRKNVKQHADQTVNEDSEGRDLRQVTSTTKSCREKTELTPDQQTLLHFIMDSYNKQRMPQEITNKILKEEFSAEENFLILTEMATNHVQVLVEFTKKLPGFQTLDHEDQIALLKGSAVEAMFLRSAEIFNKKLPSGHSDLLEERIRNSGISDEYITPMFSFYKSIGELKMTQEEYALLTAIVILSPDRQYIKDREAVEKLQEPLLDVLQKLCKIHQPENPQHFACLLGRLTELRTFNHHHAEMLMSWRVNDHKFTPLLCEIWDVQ
# Outline: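 HEK293T protein-fragment complementation assay: FXR and SRC-1 coactivator are fused to reporter fragments, and their interaction restores a fluorescent reporter. Readout was taken 8 h after dosing, with gain of signal fit relative to DMSO.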
# [8] = target: Bile acid receptor (Homo sapiens) (UniProt Q96RI1); experiment: OT_FXR_FXRSRC1_1440: Odyssey Thera (OT) 24-hour HEK293T Protein-Complementation Assay for Farnesoid X receptor/SRC-1 Co-activator (AID 2283384)
# Outline: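 HEK293T cells, 24 h after chemical dosing. FXR–SRC-1 coactivator interaction read as fluorescence from protein-fragment complementation of a split reporter. Gain of signal fitted against DMSO baseline.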
# [9] = target: Peroxisome proliferator-activated receptor gamma (Homo sapiens) (UniProt P37231); experiment: NVS_NR_hPPARg: NovaScreen (NVS) Nuclear Receptor Binding Assay for human Peroxisome Proliferator-activated Receptor gamma (PPARg) (AID 2283370)
# Chain of Peroxisome proliferator-activated receptor gamma (Homo sapiens) (P37231 whole entry, looked up): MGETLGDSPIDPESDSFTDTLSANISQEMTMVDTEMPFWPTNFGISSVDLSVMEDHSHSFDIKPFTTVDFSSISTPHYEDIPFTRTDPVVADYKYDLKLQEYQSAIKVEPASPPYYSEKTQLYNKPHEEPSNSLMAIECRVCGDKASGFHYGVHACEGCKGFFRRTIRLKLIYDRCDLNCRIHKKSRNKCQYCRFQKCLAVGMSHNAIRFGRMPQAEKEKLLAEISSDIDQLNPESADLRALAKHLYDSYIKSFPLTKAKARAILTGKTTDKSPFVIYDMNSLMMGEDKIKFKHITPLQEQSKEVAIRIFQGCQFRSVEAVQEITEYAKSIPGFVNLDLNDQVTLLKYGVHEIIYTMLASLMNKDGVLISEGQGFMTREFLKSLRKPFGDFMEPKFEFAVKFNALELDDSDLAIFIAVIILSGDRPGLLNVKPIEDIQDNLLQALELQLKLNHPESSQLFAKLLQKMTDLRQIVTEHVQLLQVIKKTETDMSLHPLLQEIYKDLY
# Outline: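 Chemicals were tested first in duplicate at 25 uM, then in concentration series if active. Binding to cell-free PPARg protein was measured by fluorescence polarization after 2 h, with loss of signal scored against DMSO.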
# [10] = target: mouse Estrogen Receptor alpha (Era), Esr1 (gene 13982) (UniProt P19785); experiment: NVS_NR_mERa: NovaScreen (NVS) Nuclear Receptor Binding Assay for mouse Estrogen Receptor alpha (Era) (AID 2283378);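 also: hit means loss of bound radioligand signal relative to DMSO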
# Chain of mouse Estrogen Receptor alpha (Era), Esr1 (gene 13982) (P19785 whole entry, looked up): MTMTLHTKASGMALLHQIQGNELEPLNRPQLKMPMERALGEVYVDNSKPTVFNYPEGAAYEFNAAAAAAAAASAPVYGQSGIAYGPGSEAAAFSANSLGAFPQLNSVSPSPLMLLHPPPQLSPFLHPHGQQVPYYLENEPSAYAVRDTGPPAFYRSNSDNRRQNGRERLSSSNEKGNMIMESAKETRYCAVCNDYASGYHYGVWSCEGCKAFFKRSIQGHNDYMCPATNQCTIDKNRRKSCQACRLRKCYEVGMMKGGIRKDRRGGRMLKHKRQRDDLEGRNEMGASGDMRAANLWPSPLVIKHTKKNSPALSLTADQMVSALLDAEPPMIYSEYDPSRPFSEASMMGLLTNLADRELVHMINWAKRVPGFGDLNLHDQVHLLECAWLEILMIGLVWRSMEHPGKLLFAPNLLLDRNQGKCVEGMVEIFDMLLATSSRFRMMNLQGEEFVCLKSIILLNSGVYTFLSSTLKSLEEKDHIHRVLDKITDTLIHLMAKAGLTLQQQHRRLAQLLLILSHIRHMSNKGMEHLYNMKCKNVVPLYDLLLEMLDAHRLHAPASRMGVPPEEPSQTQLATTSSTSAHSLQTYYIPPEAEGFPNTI
# Outline: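 Extracted mouse Era incubated with tritiated or iodinated radioligand plus test chemical, 18 h. Bound fraction separated on filters, counted by scintillation. DMSO = negative control/baseline; duplicate single-point at 25 uM, then concentration-response follow-up.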
# [11] = target: human Dopamine Transporter (DAT), SLC6A3 (gene 6531) (UniProt Q01959); experiment: NVS_TR_hDAT: NovaScreen (NVS) Transporter Assay for human Dopamine Transporter (DAT) (AID 2283374);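 also: activity means loss of bound radioligand signal relative to DMSO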
# Chain of human Dopamine Transporter (DAT), SLC6A3 (gene 6531) (Q01959 whole entry, looked up): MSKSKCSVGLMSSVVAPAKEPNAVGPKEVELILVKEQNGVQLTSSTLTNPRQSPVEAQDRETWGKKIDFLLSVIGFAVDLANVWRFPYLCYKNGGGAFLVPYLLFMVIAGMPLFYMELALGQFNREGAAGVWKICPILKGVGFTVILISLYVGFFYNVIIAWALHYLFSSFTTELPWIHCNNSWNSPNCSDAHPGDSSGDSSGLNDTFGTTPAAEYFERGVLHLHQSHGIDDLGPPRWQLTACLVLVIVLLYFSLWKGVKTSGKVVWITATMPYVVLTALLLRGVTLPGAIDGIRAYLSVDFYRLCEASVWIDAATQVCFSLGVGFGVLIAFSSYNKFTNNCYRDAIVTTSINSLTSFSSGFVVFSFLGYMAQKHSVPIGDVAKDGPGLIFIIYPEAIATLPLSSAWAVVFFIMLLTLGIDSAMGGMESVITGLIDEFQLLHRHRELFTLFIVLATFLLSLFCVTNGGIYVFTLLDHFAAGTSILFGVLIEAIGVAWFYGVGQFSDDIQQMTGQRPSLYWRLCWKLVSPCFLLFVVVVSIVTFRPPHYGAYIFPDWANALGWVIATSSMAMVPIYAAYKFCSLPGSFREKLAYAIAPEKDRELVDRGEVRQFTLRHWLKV
# Outline: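 Cell-free radioligand binding to extracted human DAT protein, read 1 h after dosing by filter-based scintillation counting. Loss of specific binding scored against DMSO baseline; primary screen in duplicate at 25 uM, actives then run in concentration series.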
# [12] = target: human Norepinephrine Transporter (NET), SLC6A2 (gene 6530) (UniProt P23975); experiment: NVS_TR_hNET: NovaScreen (NVS) Transporter Assay for human Norepinephrine Transporter (NET) (AID 2283377);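 also: cell-free membrane protein extracted from CHO cells expressing human NET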
# Chain of human Norepinephrine Transporter (NET), SLC6A2 (gene 6530) (P23975 whole entry, looked up): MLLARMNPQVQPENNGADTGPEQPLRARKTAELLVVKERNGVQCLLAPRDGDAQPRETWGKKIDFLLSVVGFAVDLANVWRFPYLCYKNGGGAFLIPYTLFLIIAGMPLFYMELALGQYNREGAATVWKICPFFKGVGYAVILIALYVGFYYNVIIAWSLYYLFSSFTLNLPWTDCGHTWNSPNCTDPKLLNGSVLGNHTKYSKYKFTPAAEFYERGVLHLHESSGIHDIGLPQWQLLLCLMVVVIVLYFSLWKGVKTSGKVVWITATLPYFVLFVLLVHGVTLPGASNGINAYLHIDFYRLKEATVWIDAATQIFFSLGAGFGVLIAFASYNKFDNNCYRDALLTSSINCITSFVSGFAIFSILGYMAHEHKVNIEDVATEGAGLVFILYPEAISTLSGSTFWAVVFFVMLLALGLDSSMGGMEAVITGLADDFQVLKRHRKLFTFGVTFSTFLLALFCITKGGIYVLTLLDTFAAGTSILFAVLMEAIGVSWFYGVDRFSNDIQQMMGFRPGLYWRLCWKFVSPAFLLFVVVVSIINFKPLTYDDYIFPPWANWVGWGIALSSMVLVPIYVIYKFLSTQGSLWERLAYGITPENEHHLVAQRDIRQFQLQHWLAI
# Outline: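 Radioligand binding to human NET in cell-free CHO-derived protein preparations, read by filter-based scintillation counting 1 hour after dosing. Loss of signal versus DMSO baseline indicated displacement; primary screening in duplicate at 25 uM, actives then titrated.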
smiles,measurement,setting,value
CN(C)C(=O)Nc1ccc(Cl)c(Cl)c1,outcome,[1],inactive
same,outcome,[2],inactive
same,outcome,[3],inactive
same,outcome,[4],inactive
COc1c(Cl)ccc(Cl)c1C(=O)O,outcome,[5],inactive
same,outcome,[6],inactive
same,outcome,[1],inactive
same,outcome,[2],inactive
same,outcome,[4],inactive
c1ccc2[nH]c(-c3cscn3)nc2c1,outcome,[1],inactive
same,outcome,[2],inactive
same,outcome,[7],inactive
same,outcome,[8],inactive
O=C(O)C1(C(=O)Nc2ccc(Cl)cc2Cl)CC1,AC50,[9],8.65 µM (active)
same,outcome,[1],inactive
same,outcome,[2],inactive
same,outcome,[7],inactive
same,outcome,[8],inactive
same,AC50,[4],50 µM (active)
C#C[C@]1(O)CC[C@H]2[C@@H]3CCC4=CC(=O)CC[C@@H]4[C@H]3CC[C@@]21CC,outcome,[9],inactive
same,outcome,[10],inactive
same,AC50,[1],15.1 µM (active) and 8.91 µM (active)
same,outcome,[1],inactive
same,AC50,[2],12.1 µM (active) and 46.1 µM (active) and 5.67 µM (active)
same,outcome,[2],inactive
same,outcome,[3],inactive
same,outcome,[4],inactive
CCCCCOC(=O)COc1cc(N2C(=O)C3=C(CCCC3)C2=O)c(F)cc1Cl,outcome,[1],inactive
same,outcome,[2],inactive
same,outcome,[3],inactive
same,outcome,[4],inactive
C#CCOC(=O)[C@@H](C)Oc1ccc(Oc2ncc(Cl)cc2F)cc1,outcome,[9],inactive
same,AC50,[11],7.24 µM (active)
same,outcome,[1],inactive
same,outcome,[2],inactive
same,outcome,[7],inactive
same,outcome,[8],inactive
same,outcome,[3],inactive
same,outcome,[4],inactive
COC(=O)c1ccc(I)cc1S(=O)(=O)NC(=O)Nc1nc(C)nc(OC)n1,outcome,[4],inactive
O=C(Nc1ccc([N+](=O)[O-])cc1Cl)c1cc(Cl)ccc1O,outcome,[9],inactive
same,outcome,[1],inactive
same,outcome,[2],inactive
same,AC50,[7],5.91 µM (active)
same,AC50,[8],1.21 µM (active)
same,AC50,[3],1.19 µM (active)
same,outcome,[3],inactive
same,AC50,[4],1.45 µM (active)
same,outcome,[4],inactive
N[C@@H](Cc1cc(I)c(Oc2ccc(O)c(I)c2)c(I)c1)C(=O)O,AC50,[9],32.3 µM (active)
same,outcome,[9],inactive
same,AC50,[10],1.65 µM (active) and 20 µM (active) and 4.66 µM (active)
same,outcome,[10],inactive
same,outcome,[1],inactive
same,outcome,[2],inactive
O=C(O)c1ccccc1,outcome,[9],inactive
same,outcome,[12],inactive
same,outcome,[10],inactive
same,outcome,[1],inactive
same,outcome,[2],inactive
same,outcome,[3],inactive
same,outcome,[4],inactive
